The supplement of paper PMC6555819

These sequences were tested on RXRa DBDmut IVT, anti-RXR (DBD mutation: RXRa K156A/R161A, NR concentration 90 nM) (assay: PBM binding z-score (relative to random genomic background probes); higher = stronger binding; sequences stand for … in GC…GCGATTGACAGCGTAGAATGAAGG).
Method in brief: (§1)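 Probes were double-stranded and carried 34-nt variable regions with direct-repeat seeds, single-nucleotide variants, half-site ablations and random human genomic background sequences, printed on custom Agilent 4×180K protein-binding microarrays. Arrays were incubated 1 h with ligand-free nuclear receptor dimers in PBS pH 7.4, 2% milk, 0.02% Triton X-100, 1 mM DTT, 0.2 mg/mL BSA and 0.4 mg/ml salmon testes DNA. Antibodies against each partner (one per run) detected binding, and scanned fluorescence was regression-normalized. Binding z-scores use the random background probes as reference.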

Point of comparison: ACTTACGGGTCAACGAGGTTATAGGACGCGTATA, PBM binding z-score 2.24. Against it:
- CGAACTAGGTCAGAACTGGACAGTGAAGGATGAT — lower, 0.459
- CCTACTGGTCCAAAGGTCATTGATTCCAATGCTC — lower, 2.23
- CCGACTGGGGCAGAAAGGTTACCACACCATCCGG — lower, -0.654
- CCTGCTAGGTCAATAGTCAGCTAAAGCAGCTCGC — lower, 1.56
- GCTAGCTGGCCATTTGGGTCACTCAATGACGGGC — lower, -0.667
- TTACCAAGGGGAAGGTCGTTGATCCCTCTGTAGA — lower, -0.444
- ACTATTAGTTGACTTAGGGCAACCCATACGACGC — lower, 0.729
- CAAACTAGGTCGCGAAAGGTCAAAGTCGAATGAC — lower, 1.98
- CCTAGCAGGCCAGTGTCACTCAAGCATTTCGCTT — lower, 0.13
- TCATATAGGTAAACAGGTGGAAGTCCGTAAGTTA — lower, 1.38
- ATCGAAAGGTCGCGAGGTGAGTATACAGAAAGGC — lower, 0.903
- CCCCGGAGGACAACAGGAGGTCAGAGCTGCCAGA — lower, -0.883
- ACTTACGGGTCAACGAGGTTATAGTACGCGTATA — higher, 2.85
- TCGAGTAGGTTACCATTGGGGCATTCAGCTTTCT — lower, 0.45
- CCTTGTTGGTCAAGGTCACACACGCTATAGGTAC — lower, 1.83
- CCTACTGGGCCACGAAAGGTCATTTATTCAGTGA — lower, 0.751
- TCTTGTAGATCAAGAGAGGTTAAGAAAGTGCGCT — lower, 0.14

The sequences below were run on RXRa homodimer (NR concentration 180 nM) in the same assay as above.
Method in brief: as §1

Point of comparison: CAAACTAGGTCGCGAAAGGTCAAAGTCGAATGAC, PBM binding z-score 7.33. Against it:
- CGTTCAAGGTCAAGGTCAGTGAAAGAGACTCGAA — lower, 6.6
- ACTAGTTGGTCAGCCGAGGTCACACACAATTCGG — lower, 4.34
- AGTCAAAGTTCACTAGATAACGTAAGATTCAGCT — lower, 3.84
- ACTCGGAGAACAAAGGTCAGAGCTACGCCAGTGA — lower, 4.55
- CCTAGGTGGTCAGGAGGTCACACACCGGATATGA — lower, 5.16
- CCTTAAGGGTCACTGACAGGTTATAGCATTTGGA — lower, 6.82
- TCGAGTAGGTTACCAATGGGGCATTCCGCTTTCT — lower, 0.226
- TCTTGTAGATCAACGGTTAAGAAAGCCGAAGCCT — lower, 0.21
- CCGACTGGGGCAGAAAGGTTACCATACCATCCGG — lower, 1.61
- GCTAGCAGGCCATTTGGGTTACTCAATGACGGGC — lower, 0.0436
- AGTCAAAGTTCATCTAGGGAACGTAAGATATGCT — lower, 4.53
- CAAACTAGGTCACCGGATGGTCAAAGTCCGCATG — lower, 4.05
- CCTCGGAGGCCAGAAGGTCAGAGCTGTCCGCTTT — lower, 2.05
- CTCGAAAGGTCGGTTGAGGTGAGTGTACGGATAA — lower, 2.49
- TAGCCTAGGTCATGGTCCAGTATACCACGCGAAC — lower, 3.51
- CCTGCTAGGTCAATGGTCAGCTACAGCAGCTCGC — lower, 2.49
- TCGAGTACGTTAGGGGCATTCAGAATGGCGTCGA — lower, 0.3
- TAGCCTAGGACATTGGGCCAGTATAGTACGCATC — lower, -0.0784
- CCTTACGGGTCACAAGGTTATAGCACGACGAGCG — lower, 6.05
- GTAACGAGGGCAAGTTGATAGCAGAGTTTGATGG — lower, 0.851
- ACGTACGGGTCAACGAGGTTATAGCACGCGTATA — lower, 6.3
- TCAAACAGGTGAAGGTAACTCAGGTACGCAGTCG — lower, 1.13
- CGAACTAGGTCAGAACTGGACAGTGAAGGATGAT — lower, 1.3
- CCTACTGGTCCAAAGGTCATTGATTCCAATGCTC — lower, 5.45
- CCGACTGGGGCAGAAAGGTTACCACACCATCCGG — lower, 1.84
- CCTGCTAGGTCAATAGTCAGCTAAAGCAGCTCGC — lower, 1.42
- GCTAGCTGGCCATTTGGGTCACTCAATGACGGGC — lower, 0.339
- TTACCAAGGGGAAGGTCGTTGATCCCTCTGTAGA — lower, 0.898
- ACTATTAGTTGACTTAGGGCAACCCATACGACGC — lower, 0.631
- CCTAGCAGGCCAGTGTCACTCAAGCATTTCGCTT — lower, -0.38
- ACTTACGGGTCAACGAGGTTATAGGACGCGTATA — lower, 6.33
- TCATATAGGTAAACAGGTGGAAGTCCGTAAGTTA — lower, 0.624
- ATCGAAAGGTCGCGAGGTGAGTATACAGAAAGGC — lower, 5.7
- CCCCGGAGGACAACAGGAGGTCAGAGCTGCCAGA — lower, 2.21
- ACTTACGGGTCAACGAGGTTATAGTACGCGTATA — lower, 6.32
- TCGAGTAGGTTACCATTGGGGCATTCAGCTTTCT — lower, 0.293
- CCTTGTTGGTCAAGGTCACACACGCTATAGGTAC — lower, 4.51
- CCTACTGGGCCACGAAAGGTCATTTATTCAGTGA — lower, 4.96
- TCTTGTAGATCAAGAGAGGTTAAGAAAGTGCGCT — lower, 1.21

Each sequence was assayed on THRa:RXRa (NR concentration 90 nM, RXRa partner concentration 90 nM) in the same assay as above.
Method in brief: as §1

Point of comparison: TTACCAAGGGGAAGGTCGTTGATCCCTCTGTAGA, PBM binding z-score 0.64. Against it:
- CGTTCAAGGTCAAGGTCAGTGAAAGAGACTCGAA — higher, 4.48
- ACTAGTTGGTCAGCCGAGGTCACACACAATTCGG — higher, 5
- AGTCAAAGTTCACTAGATAACGTAAGATTCAGCT — higher, 1.46
- ACTCGGAGAACAAAGGTCAGAGCTACGCCAGTGA — higher, 2.76
- CCTAGGTGGTCAGGAGGTCACACACCGGATATGA — higher, 3.45
- CCTTAAGGGTCACTGACAGGTTATAGCATTTGGA — higher, 3.85
- TCGAGTAGGTTACCAATGGGGCATTCCGCTTTCT — lower, -0.155
- TCTTGTAGATCAACGGTTAAGAAAGCCGAAGCCT — lower, -0.24
- CCGACTGGGGCAGAAAGGTTACCATACCATCCGG — higher, 0.85
- GCTAGCAGGCCATTTGGGTTACTCAATGACGGGC — lower, 0.307
- AGTCAAAGTTCATCTAGGGAACGTAAGATATGCT — higher, 2.92
- CAAACTAGGTCACCGGATGGTCAAAGTCCGCATG — higher, 3.57
- CCTCGGAGGCCAGAAGGTCAGAGCTGTCCGCTTT — higher, 1.67
- CTCGAAAGGTCGGTTGAGGTGAGTGTACGGATAA — higher, 5.02
- TAGCCTAGGTCATGGTCCAGTATACCACGCGAAC — higher, 3.39
- CCTGCTAGGTCAATGGTCAGCTACAGCAGCTCGC — higher, 2.19
- TCGAGTACGTTAGGGGCATTCAGAATGGCGTCGA — lower, 0.637
- TAGCCTAGGACATTGGGCCAGTATAGTACGCATC — lower, 0.281
- CCTTACGGGTCACAAGGTTATAGCACGACGAGCG — higher, 3.26
- GTAACGAGGGCAAGTTGATAGCAGAGTTTGATGG — higher, 1.36
- ACGTACGGGTCAACGAGGTTATAGCACGCGTATA — higher, 4
- TCAAACAGGTGAAGGTAACTCAGGTACGCAGTCG — higher, 1.44
- CGAACTAGGTCAGAACTGGACAGTGAAGGATGAT — higher, 1.13
- CCTACTGGTCCAAAGGTCATTGATTCCAATGCTC — higher, 3.31
- CCGACTGGGGCAGAAAGGTTACCACACCATCCGG — higher, 1.01
- CCTGCTAGGTCAATAGTCAGCTAAAGCAGCTCGC — higher, 1.74
- GCTAGCTGGCCATTTGGGTCACTCAATGACGGGC — higher, 1.22
- ACTATTAGTTGACTTAGGGCAACCCATACGACGC — higher, 1.55
- CAAACTAGGTCGCGAAAGGTCAAAGTCGAATGAC — higher, 4.79
- CCTAGCAGGCCAGTGTCACTCAAGCATTTCGCTT — lower, -0.213
- ACTTACGGGTCAACGAGGTTATAGGACGCGTATA — higher, 4.32
- TCATATAGGTAAACAGGTGGAAGTCCGTAAGTTA — lower, 0.188
- ATCGAAAGGTCGCGAGGTGAGTATACAGAAAGGC — higher, 3.45
- CCCCGGAGGACAACAGGAGGTCAGAGCTGCCAGA — higher, 2.94
- ACTTACGGGTCAACGAGGTTATAGTACGCGTATA — higher, 4.14
- TCGAGTAGGTTACCATTGGGGCATTCAGCTTTCT — lower, 0.633
- CCTTGTTGGTCAAGGTCACACACGCTATAGGTAC — higher, 4.31
- CCTACTGGGCCACGAAAGGTCATTTATTCAGTGA — higher, 3.5
- TCTTGTAGATCAAGAGAGGTTAAGAAAGTGCGCT — higher, 2.27
